{"source": "the supplement of paper PMC12669032", "data": [{"tested_on": "Bacteroides thetaiotaomicron", "assay": "growth AUC relative to DMSO control (median of replicates) (fraction); higher = more growth (less inhibition), active = hit call of the paper", "settings": "20 µM; 24 h;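 active = AUC reduced over 20% with Padj below 0.05 in at least 2 of 3 replicates; inactive = otherwise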", "how_it_was_run": "(§1)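 For each compound at 20 µM (1% DMSO), gut bacterial monocultures seeded at OD600 0.05 grew anaerobically in mGAM at 37 °C in round-bottom 96-well plates. Hourly OD600 readings over 24 h gave growth curves whose minimum OD was set to 0. Area under these curves was normalised to the plate median of solvent-only wells, or to row and column medians on the industrial chemical plate. Values are medians of three biological replicates grown on separate days.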", "values": [{"smiles": "CN(C)C(=O)Nc1ccc(Cl)cc1", "growth AUC": "0.973 (inactive)"}, {"smiles": "O=C(O)C1(O)c2ccccc2-c2ccc(Cl)cc21", "note": "(configuration not stated)", "growth AUC": "0.958 (inactive)"}, {"smiles": "N#CCNC(=O)c1cnccc1C(F)(F)F", "growth AUC": "0.988 (inactive)"}, {"smiles": "CCOP(=S)(OCC)Oc1nc(Cl)n(C(C)C)n1", "growth AUC": "1.01 (inactive)"}, {"smiles": "CCCCN(CC)C(=O)SCCC", "growth AUC": "0.979 (inactive)"}, {"smiles": "c1coc(-c2nc3ccccc3[nH]2)c1", "growth AUC": "0.96 (inactive)"}, {"smiles": "CC(C)Nc1nc(Cl)nc(NC(C)C)n1", "growth AUC": "0.96 (inactive)"}, {"smiles": "CN=C=S", "growth AUC": "1 (inactive)"}, {"smiles": "Clc1ccc(Cl)c(Cl)c1", "growth AUC": "1.02 (inactive)"}, {"smiles": "O=C1C2(Cl)C3(Cl)C4(Cl)C(Cl)(Cl)C5(Cl)C3(Cl)C1(Cl)C5(Cl)C24Cl", "note": "(configuration not stated)", "growth AUC": "0.0105 (active)"}, {"smiles": "Nc1ccncc1", "growth AUC": "0.981 (inactive)"}, {"smiles": "O=C(O)c1cc(Cl)ccc1Cl", "growth AUC": "1 (inactive)"}]}, {"tested_on": "Bacteroides uniformis", "assay": "growth AUC relative to DMSO control (median of replicates) (fraction); higher = more growth (less inhibition), active = hit call of the paper", "settings": "20 µM; 24 h", "how_it_was_run": "as §1", "values": [{"smiles": "CCS(=O)(=O)c1nc2ccccn2c1S(=O)(=O)NC(=O)Nc1nc(OC)cc(OC)n1", "growth AUC": "0.989 (inactive)"}, {"smiles": "C[Si](Cn1cncn1)(c1ccc(F)cc1)c1ccc(F)cc1", "growth AUC": "0.913 (inactive)"}, {"smiles": "CCSC(=O)N1CCCCCC1", "growth AUC": "0.966 (inactive)"}, {"smiles": "O=[N+]([O-])c1ccc(Oc2ccc(C(F)(F)F)cc2[N+](=O)[O-])cc1", "growth AUC": "0.917 (inactive)"}, {"smiles": "CC#Cc1cc(C)nc(Nc2ccccc2)n1", "growth AUC": "0.975 (inactive)"}, {"smiles": "COP(=O)(OC)OC1=C(Cl)C2C=CCC12", "note": "(configuration not stated)", "growth AUC": "1.02 (inactive)"}, {"smiles": "CCC(C)[C@H]1O[C@]2(C=C[C@@H]1C)C[C@@H]1C[C@@H](C/C=C(\\C)[C@@H](O[C@H]3C[C@H](OC)[C@@H](O[C@H]4C[C@H](OC)[C@@H](O)[C@H](C)O4)[C@H](C)O3)[C@@H](C)/C=C/C=C3\\CO[C@@H]4[C@H](O)C(C)=C[C@@H](C(=O)O1)[C@]34O)O2.CO[C@H]1C[C@H](O[C@H]2[C@H](C)O[C@@H](O[C@@H]3/C(C)=C/C[C@@H]4C[C@@H](C[C@]5(C=C[C@H](C)[C@@H](C(C)C)O5)O4)OC(=O)[C@@H]4C=C(C)[C@@H](O)[C@H]5OC/C(=C\\C=C\\[C@@H]3C)[C@]54O)C[C@@H]2OC)O[C@@H](C)[C@@H]1O", "note": "(some centres not stated)", "growth AUC": "1.01 (inactive)"}, {"smiles": "C[C@@H](Oc1ccc(Oc2nc3ccc(Cl)cc3o2)cc1)C(=O)O", "growth AUC": "0.929 (inactive)"}, {"smiles": "N#Cc1cc(I)c(O)c(I)c1", "growth AUC": "0.799 (active)"}, {"smiles": "CCc1cnc(C2=NC(C)(C(C)C)C(=O)N2)c(C(=O)O)c1", "note": "(configuration not stated)", "growth AUC": "1.01 (inactive)"}, {"smiles": "CON(C)C(=O)Nc1ccc(Cl)cc1", "growth AUC": "0.999 (inactive)"}, {"smiles": "COCC(=O)N(c1c(C)cccc1C)C(C)C(=O)OC", "note": "(configuration not stated)", "growth AUC": "1.02 (inactive)"}, {"smiles": "O=C1C[C@@H]2OCC=C3CN4CC[C@]56c7ccccc7N1[C@H]5[C@H]2[C@H]3C[C@H]46", "growth AUC": "1.01 (inactive)"}, {"smiles": "CC(C)=CC1C(C(=O)OCN2C(=O)C3=C(CCCC3)C2=O)C1(C)C", "note": "(configuration not stated)", "growth AUC": "0.97 (inactive)"}, {"smiles": "CCOP(=O)(SC(C)CC)SC(C)CC", "note": "(configuration not stated)", "growth AUC": "0.981 (inactive)"}, {"smiles": "Oc1ccc(Cl)c(Cl)c1Cl", "growth AUC": "0.96 (inactive)"}, {"smiles": "CSc1nnc(C(C)(C)C)c(=O)n1N", "growth AUC": "1.02 (inactive)"}, {"smiles": "Oc1c(Cl)ccc(Cl)c1Cl", "growth AUC": "0.981 (inactive)"}, {"smiles": "CCC1COC(Cn2cncn2)(c2ccc(Cl)cc2Cl)O1", "note": "(configuration not stated)", "growth AUC": "0.956 (inactive)"}, {"smiles": "O=[N+]([O-])/N=C1\\NCCN1Cc1ccc(Cl)nc1", "growth AUC": "1 (inactive)"}, {"smiles": "CCCCCCCCCCCCCN1CC(C)OC(C)C1", "note": "(configuration not stated)", "growth AUC": "0.982 (inactive)"}, {"smiles": "O=[N+]([O-])c1ccc(Oc2ccc(Cl)cc2Cl)cc1", "growth AUC": "0.931 (inactive)"}, {"smiles": "COc1cc(OC)nc(NC(=O)NS(=O)(=O)c2cc(NC=O)ccc2C(=O)N(C)C)n1", "growth AUC": "1.03 (inactive)"}, {"smiles": "C[N+](C)(C)CCCl.[Cl-]", "growth AUC": "1.01 (inactive)"}, {"smiles": "O=c1ccc(=O)[nH][nH]1", "growth AUC": "1.05 (inactive)"}, {"smiles": "CCC(C)(c1ccc(O)cc1)c1ccc(O)cc1", "growth AUC": "0.991 (inactive)"}, {"smiles": "Cc1cc(C(F)(C(F)(F)F)C(F)(F)F)ccc1NC(=O)c1cccc(I)c1C(=O)NC(C)(C)CS(C)(=O)=O", "growth AUC": "1.01 (inactive)"}, {"smiles": "CN(C)C(=O)Nc1ccc(Cl)cc1", "growth AUC": "1.02 (inactive)"}, {"smiles": "O=C(O)C1(O)c2ccccc2-c2ccc(Cl)cc21", "note": "(configuration not stated)", "growth AUC": "0.984 (inactive)"}, {"smiles": "N#CCNC(=O)c1cnccc1C(F)(F)F", "growth AUC": "0.99 (inactive)"}]}]}
